This passage reports binding signal results from paper PMC11006913.

What all share (assay): PBM; 200 nM protein, PBS
Conditions in all cases: dsDNA, one strand shown

For experiment [1], the target named is T1, SIX6 (Homo sapiens, UniProt O95475 114-200, L167I).
T1 sequence: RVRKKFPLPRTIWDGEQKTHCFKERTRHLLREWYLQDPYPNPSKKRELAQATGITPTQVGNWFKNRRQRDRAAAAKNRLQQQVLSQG

The target in experiment [2] is T2, SIX6 (Homo sapiens, UniProt O95475 114-200, L143V).
T2 sequence: T1 sequence with L30V, I54L

Experiment [3] concerns the target T3, SIX6 (Homo sapiens, UniProt O95475 114-200, H141N).
T3 sequence: T1 sequence with H28N, I54L

The target of experiment [4] is T4, SIX6 (Homo sapiens, UniProt O95475 114-200, T165P).
T4 sequence: T1 sequence with T52P, I54L

In experiment [5] the target is T5, SIX6 (Homo sapiens, UniProt O95475 114-200, L167M).
T5 sequence: T1 sequence with I54M

The target in experiment [6] is T6, SIX6 (Homo sapiens, UniProt O95475 114-200, L143M).
T6 sequence: T1 sequence with L30M, I54L

Experiment [7] deals with T7, SIX6 (Homo sapiens, UniProt O95475 114-200, L143I).
T7 sequence: T1 sequence with L30I, I54L

For experiment [8], the target named is T8, SIX6 (Homo sapiens, UniProt O95475 114-200, T165G).
T8 sequence: T1 sequence with T52G, I54L

Experiment [9] has as its target T9, SIX6 (Homo sapiens, UniProt O95475 114-200, T139Q).
T9 sequence: T1 sequence with T26Q, I54L

Experiment [10] concerns the target T10, SIX6 (Homo sapiens, UniProt O95475 114-200, T165A).
T10 sequence: T1 sequence with T52A, I54L

Experiment [11] addresses T11, SIX6 (Homo sapiens, UniProt O95475 114-200, L167V).
T11 sequence: T1 sequence with I54V

For experiment [12], the target named is T12, SIX6 (Homo sapiens, UniProt O95475 114-200).
T12 sequence: T1 sequence with I54L

The target in experiment [13] is T13, SIX6 (Homo sapiens, UniProt O95475 114-200, T165I).
T13 sequence: T1 sequence with T52I, I54L

Numbering of substitutions follows the chain as printed.

For the sequence GGCCTCCA, the binding signal with SIX6 [1] was 8.94 upbm affinity estimate (log intensity, higher = more binding, comparable within an allelic series); in the experiment with SIX6 [2], 8.93 upbm affinity estimate (log intensity, higher = more binding, comparable within an allelic series); with SIX6 [3], 8.87 upbm affinity estimate (log intensity, higher = more binding, comparable within an allelic series); with SIX6 [4], 9.13 upbm affinity estimate (log intensity, higher = more binding, comparable within an allelic series); in the experiment with SIX6 [5], 8.94 upbm affinity estimate (log intensity, higher = more binding, comparable within an allelic series); with SIX6 [6], 8.87 upbm affinity estimate (log intensity, higher = more binding, comparable within an allelic series). The binding signal in the experiment with SIX6 [7] was 8.9 upbm affinity estimate (log intensity, higher = more binding, comparable within an allelic series); with SIX6 [8], 9 upbm affinity estimate (log intensity, higher = more binding, comparable within an allelic series); in the experiment with SIX6 [9] it was 8.8 upbm affinity estimate (log intensity, higher = more binding, comparable within an allelic series); with SIX6 [10] it was 8.84 upbm affinity estimate (log intensity, higher = more binding, comparable within an allelic series); with SIX6 [11] it was 9.03 upbm affinity estimate (log intensity, higher = more binding, comparable within an allelic series); with SIX6 [12] it was 8.82 upbm affinity estimate (log intensity, higher = more binding, comparable within an allelic series). Moreover, the binding signal with SIX6 [13] was 8.87 upbm affinity estimate (log intensity, higher = more binding, comparable within an allelic series).
Regarding GATATCCA, the binding signal in the experiment with SIX6 [1] was 11.1 upbm affinity estimate (log intensity, higher = more binding, comparable within an allelic series); with SIX6 [2], 10.3 upbm affinity estimate (log intensity, higher = more binding, comparable within an allelic series); in the experiment with SIX6 [3] it was 11 upbm affinity estimate (log intensity, higher = more binding, comparable within an allelic series); in the experiment with SIX6 [4], 9.81 upbm affinity estimate (log intensity, higher = more binding, comparable within an allelic series); with SIX6 [5] it was 10.7 upbm affinity estimate (log intensity, higher = more binding, comparable within an allelic series); in the experiment with SIX6 [6], 10.9 upbm affinity estimate (log intensity, higher = more binding, comparable within an allelic series). The binding signal was 10.3 upbm affinity estimate (log intensity, higher = more binding, comparable within an allelic series) with SIX6 [7]; 11.1 upbm affinity estimate (log intensity, higher = more binding, comparable within an allelic series) with SIX6 [8]; 11 upbm affinity estimate (log intensity, higher = more binding, comparable within an allelic series) with SIX6 [9]; 11 upbm affinity estimate (log intensity, higher = more binding, comparable within an allelic series) with SIX6 [10]; 10.9 upbm affinity estimate (log intensity, higher = more binding, comparable within an allelic series) with SIX6 [11]; 10.9 upbm affinity estimate (log intensity, higher = more binding, comparable within an allelic series) in the experiment with SIX6 [12]. The binding signal in the experiment with SIX6 [13] was 10.8 upbm affinity estimate (log intensity, higher = more binding, comparable within an allelic series).
Consider GCCTTCGC, for which the binding signal with SIX6 [1] is 8.84 upbm affinity estimate (log intensity, higher = more binding, comparable within an allelic series); in the experiment with SIX6 [2], 9.04 upbm affinity estimate (log intensity, higher = more binding, comparable within an allelic series); with SIX6 [3] it was 8.95 upbm affinity estimate (log intensity, higher = more binding, comparable within an allelic series); in the experiment with SIX6 [4], 9.09 upbm affinity estimate (log intensity, higher = more binding, comparable within an allelic series); in the experiment with SIX6 [5] it was 8.82 upbm affinity estimate (log intensity, higher = more binding, comparable within an allelic series); with SIX6 [6], 9.06 upbm affinity estimate (log intensity, higher = more binding, comparable within an allelic series). The binding signal is 8.98 upbm affinity estimate (log intensity, higher = more binding, comparable within an allelic series) with SIX6 [7]; 8.83 upbm affinity estimate (log intensity, higher = more binding, comparable within an allelic series) with SIX6 [8]; 8.96 upbm affinity estimate (log intensity, higher = more binding, comparable within an allelic series) with SIX6 [9]; 8.83 upbm affinity estimate (log intensity, higher = more binding, comparable within an allelic series) with SIX6 [10]; 8.91 upbm affinity estimate (log intensity, higher = more binding, comparable within an allelic series) with SIX6 [11]; 8.85 upbm affinity estimate (log intensity, higher = more binding, comparable within an allelic series) with SIX6 [12]. In the experiment with SIX6 [13], the binding signal was 8.83 upbm affinity estimate (log intensity, higher = more binding, comparable within an allelic series).
Consider GCGTATCA, for which the binding signal with SIX6 [1] is 11.3 upbm affinity estimate (log intensity, higher = more binding, comparable within an allelic series); with SIX6 [2] it was 10.2 upbm affinity estimate (log intensity, higher = more binding, comparable within an allelic series); with SIX6 [3], 11.1 upbm affinity estimate (log intensity, higher = more binding, comparable within an allelic series); with SIX6 [4] it was 9.54 upbm affinity estimate (log intensity, higher = more binding, comparable within an allelic series); with SIX6 [5], 10.5 upbm affinity estimate (log intensity, higher = more binding, comparable within an allelic series); with SIX6 [6] it was 11.2 upbm affinity estimate (log intensity, higher = more binding, comparable within an allelic series). The binding signal in the experiment with SIX6 [7] is 10.3 upbm affinity estimate (log intensity, higher = more binding, comparable within an allelic series); in the experiment with SIX6 [8], 11.3 upbm affinity estimate (log intensity, higher = more binding, comparable within an allelic series); with SIX6 [9] it was 11.2 upbm affinity estimate (log intensity, higher = more binding, comparable within an allelic series); with SIX6 [10], 11.3 upbm affinity estimate (log intensity, higher = more binding, comparable within an allelic series); in the experiment with SIX6 [11], 10.9 upbm affinity estimate (log intensity, higher = more binding, comparable within an allelic series); with SIX6 [12], 11.1 upbm affinity estimate (log intensity, higher = more binding, comparable within an allelic series). Further, the binding signal with SIX6 [13] was 11.1 upbm affinity estimate (log intensity, higher = more binding, comparable within an allelic series).
Consider CGATATCC, for which the binding signal with SIX6 [1] is 11.1 upbm affinity estimate (log intensity, higher = more binding, comparable within an allelic series); with SIX6 [2], 10.2 upbm affinity estimate (log intensity, higher = more binding, comparable within an allelic series); in the experiment with SIX6 [3] it was 11.1 upbm affinity estimate (log intensity, higher = more binding, comparable within an allelic series); with SIX6 [4] it was 9.62 upbm affinity estimate (log intensity, higher = more binding, comparable within an allelic series); with SIX6 [5], 10.6 upbm affinity estimate (log intensity, higher = more binding, comparable within an allelic series); with SIX6 [6], 10.9 upbm affinity estimate (log intensity, higher = more binding, comparable within an allelic series). Also, the binding signal with SIX6 [7] was 10.3 upbm affinity estimate (log intensity, higher = more binding, comparable within an allelic series); with SIX6 [8], 11.1 upbm affinity estimate (log intensity, higher = more binding, comparable within an allelic series); in the experiment with SIX6 [9] it was 11.2 upbm affinity estimate (log intensity, higher = more binding, comparable within an allelic series); with SIX6 [10], 11 upbm affinity estimate (log intensity, higher = more binding, comparable within an allelic series); with SIX6 [11], 10.9 upbm affinity estimate (log intensity, higher = more binding, comparable within an allelic series); with SIX6 [12], 11 upbm affinity estimate (log intensity, higher = more binding, comparable within an allelic series). In addition, in the experiment with SIX6 [13], the binding signal is 10.9 upbm affinity estimate (log intensity, higher = more binding, comparable within an allelic series).
